# Laboratory results: PubChem BioAssay (EPA / NIEHS)
# Records with an inconclusive call do not appear. Activity calls are given as the source filed them. Rule for the calls: active = hit-call score of the fitted dose curve at least 0.9, where 1 is the maximum; inconclusive = response in the unintended direction; inactive = score below 0.9.
# Experiment: TOX21_PR_BLA_Followup_Agonist_viability: Viability Assessment in the Tox21 HEK293 Progesterone Receptor (PR) Agonism Beta-lactamase Follow-Up Assay (AID 2283935);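 note: signal loss means lower viability so actives are cytotoxic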
# Procedure: TOX21_PR_BLA_Followup is a secondary assay for specificity for the TOX21_PR_BLA_Agonist assay. To differentiate true PR agonists from cytotoxic substances, this follow up assay is multiplexed with a cell viability assay. The compounds were also tested for auto fluorescence that may interfere with the biological target readout resulting in potential false positives and/or negatives. To identify the compounds that stimulate PR signaling, a PR-UAS-bla GripTite cell line i.e. PR-UAS-bla HEK293T (Invitrogen, Carlsbad, CA, USA) containing a beta-lactamase reporter gene under the control of an UAS response element was used to screen Tox21 10K compound library. The cytotoxicity of the Tox21 compound library against the PR-bla cell line was tested in parallel by measuring the cell viability using CellTiter-Glo assay in the same wells. TOX21_PR_BLA_Followup_Agonist_viability is a component of the TOX21_PR_BLA_Followup_Agonist assay. This component measures cell viability using the CellTiter-Glo Luciferase-coupled ATP quantitation.TOX21_PR_BLA_Followup_Agonist_viability used a type of viability reporter where loss-of-signal activity can be used to understand changes in the cell viability. Furthermore, this assay endpoint can be referred to as a secondary readout, because this assay has produced multiple assay endpoints where this one serves a viability function. To generalize the intended target to other relatable targets, this assay endpoint is annotated to the cell cycle intended target family, where the subfamily is cytotoxicity.
# Assay Protocol: PR-UAS-bla HEK293T cells were dispensed at 3,000 cells/5 uL of assay medium containing 2% charcoal stripped FBS per well into black wall/clear-bottom 1536-well plates using a Multidrop Combi (ThermoFisher Scientific, Waltham, MA) dispenser. After the assay plates were incubated at a 37C and 5% CO2 for 6 hr, 23 nL of compounds dissolved in DMSO, positive controls or DMSO only was transferred to the assay plate by a Pintool station (Kalypsys, San Diego, CA). The plates were incubated at 37C and 5% CO2 for 16 hr. Then 1 uL of LiveBLAzer B/G FRET substrate was added using a Flying Reagent Dispenser (FRD, Aurora Discovery, San Diego, CA), the plates were incubated at room temperature for 2 hours, and fluorescence intensity was measured by an Envision plate reader (PerkinElmer, Shelton, CT). For cell viability readout that measures cytotoxicity, 4 uL/well of CellTiter-Glo reagent was added into the assay plates using a FRD. After 30 min incubation at room temperature, the luminescence intensity in the plates was measured using a ViewLux (PerkinElmer) plate reader.
SMILES,outcome,AC50
CCC(=O)O[C@H]1CC[C@H]2[C@@H]3CCC4=CC(=O)CC[C@]4(C)[C@H]3CC[C@]12C,inactive,–
Oc1ccc(C(c2ccc(O)cc2)(C(F)(F)F)C(F)(F)F)cc1,inactive,–
C[C@]12CCC(=O)C=C1CC[C@@H]1[C@@H]2CC[C@]2(C)C(=O)CC[C@@H]12,inactive,–
CCCCCCCCCc1ccc(O)cc1,inactive,–
COc1ccc(O)c(C(C)(C)C)c1,inactive,–
Clc1ccc(C(c2ccccc2Cl)C(Cl)(Cl)Cl)cc1 (stereo not given),–,46.1 µM (active)
ClC1=C(Cl)[C@]2(Cl)[C@@H]3[C@@H]4C[C@@H]([C@H]5O[C@@H]45)[C@@H]3[C@@]1(Cl)C2(Cl)Cl,inactive,–
ClC(Cl)=C(c1ccc(Cl)cc1)c1ccc(Cl)cc1,inactive,–
C[C@]12CCC(=O)C=C1CC[C@@H]1[C@@H]2CC[C@@]2(C)[C@H]1CC[C@]2(C)O,inactive,–
CC(C)(c1ccccc1)c1ccc(O)cc1,inactive,–
